Compound activity as filed in PubChem BioAssay.
SW480 rerep = inducers of DNA re-replication in SW480 colon cancer cells; SW480 DNA re-replication, Hoechst DNA content imaging, 48 h; Potency, µM (doses to about 46.1 µM), for inactives: at the highest dose re-replication activation, most hits filed as activators; hit rate 1.8% among 340,000; AID 624297; also: potency is read from the fitted curve at half-maximal effect; % of control where 0% means no effect; nearly all actives have a fitted effect of over 55% in size
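Treated cells incubate 48 hr (37 C, 5% CO2), are stained 40 min with Hoechst, and nuclear fluorescence is enumerated; a rise in nuclei with high DNA signal marks re-replication.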
Giardia killer = Giardia lamblia killing; Giardia lamblia trophozoite viability; activity change, % at 7.66 µM, hits read low; hit rate 0.15% among 340,000; AID 540267; in the data active = activity change below about -80%; inconclusive = between about -30% and that limit;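 also: parasites exposed to compound for two days anaerobically before the ATP read; % is scaled to controls: 0 for no effect and ±100 for the full control effect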
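Killing of trophozoites was scored by loss of ATP luminescence after a 48 hrs anaerobic exposure to compounds at 37 deg C, using 100 cells per well.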
IL1B secr inh = blocks inflammasome-driven IL-1 beta release. THP-1 LPS/ATP IL-1B secretion, AlphaLISA, 16 h; hits give low values. hit rate 4.7% among 360,000. activity change, % at 57.5 µM; in the data active = activity change below about -50%; inconclusive = mostly about -30% to -49%; also: % is scaled to controls: 0 for no effect and ±100 for the full control effect
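Secreted IL-1B measured by AlphaLISA bead assay after 16 h compound exposure of THP-1 cells; compounds (final up to 57.5 uM) added 1 h before LPS (250 ng/mL) and ATP (1.25 mM) stimulation; lower signal means less secretion.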
Vif-APOBEC3F blk = blocks the Vif interaction with APOBEC3F. hit rate 0.2% among 390,000. Potency, µM (doses to about 46.1 µM), for inactives: at the highest dose activity, negative = active. AID 602313. HeLa A3F-eYFP + Vif (tagged APOBEC3F with the HIV-1 protein that degrades it), YFP fluorescence increase; also: potency is read from the fitted curve at half-maximal effect; % of control where 0% means no effect; nearly all actives have a fitted effect of over 65% in size
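Fluorescence increase (Ex 488/Em 500-530) after overnight compound treatment at 37 deg C flags inhibition of Vif-driven A3F-eYFP loss in stable HeLa A3F-eYFP/Vif cells seeded overnight beforehand.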
Vif-APOBEC3G blk = inhibitors of Vif-APOBEC3G interaction | HeLa A3G-eYFP + Vif (tagged APOBEC3G with the HIV-1 protein that degrades it), YFP fluorescence, overnight | hit rate 0.076% among 410,000 | AID 602310 | Potency, µM (top dose mostly 46.1 µM), inactives show at the highest dose activity, negative = active, usual class: inhibitors; also: potency is read from the fitted curve at half-maximal effect; % is scaled to controls: 0 for no effect and ±100 for the full control effect; nearly all actives have a fitted effect of over 60% in size
Target sequence (Q9HC16 whole entry, looked up): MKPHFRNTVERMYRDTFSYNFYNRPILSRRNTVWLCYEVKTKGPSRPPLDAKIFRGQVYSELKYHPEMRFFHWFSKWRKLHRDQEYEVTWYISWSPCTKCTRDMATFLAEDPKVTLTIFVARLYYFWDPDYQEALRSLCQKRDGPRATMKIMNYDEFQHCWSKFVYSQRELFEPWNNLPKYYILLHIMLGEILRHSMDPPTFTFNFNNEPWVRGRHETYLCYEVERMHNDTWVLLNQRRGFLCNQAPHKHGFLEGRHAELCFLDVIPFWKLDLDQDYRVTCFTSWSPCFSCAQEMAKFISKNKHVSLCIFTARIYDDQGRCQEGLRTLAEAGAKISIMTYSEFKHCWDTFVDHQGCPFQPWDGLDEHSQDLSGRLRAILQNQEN
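Read-out is eYFP fluorescence (Ex 488/Em 500-530) from Vif-expressing HeLa A3G-eYFP cells; more signal means A3G escaped Vif-mediated degradation. Cells plated overnight, compound pinned in, incubated overnight at 37 deg C.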
MCF10A rerep = inducers of DNA re-replication in MCF 10A breast cells | MCF 10A DNA re-replication, Hoechst nuclear intensity, 48 h | Potency, µM (titrated, usually from 46.1 µM), for the others: at the top dose activity, positive = re-replication, hits mostly activators | hit rate 2.9% among 350,000 | AID 624296; also: potency is read from the fitted curve at half-maximal effect; % of control where 0% means no effect; nearly all actives have a fitted effect of over 50% in size
Numbers without * were called inactive; u = inconclusive; x = no result shown. Shown are actives, neighbours in structure and some others; about 6.9% of the full set was active somewhere. Unless noted, calls follow the shape of the dose curve; as a rule, active = well fitted curve in the direction sought with a large enough effect; inconclusive = small, poorly fitted or top-dose-only effect, or another doubt; inactive = no such curve, though single readings can be large; an effect the other way counts as inactive or inconclusive.

SMILES | SW480 rerep | Giardia killer | IL1B secr inh | Vif-APOBEC3F blk | Vif-APOBEC3G blk | MCF10A rerep
COc1cccc(N2CCN(Cc3cc(=O)oc4cc(C)ccc34)CC2)c1 | x | x | x | 2% | 5% | x
CCN1C(=O)S/C(=C/c2ccc(Sc3nc4ccccc4[nH]3)o2)C1=O | 1.5µM* | -5 | 0 | -4% | -11% | u
c1csc(-c2nnc(NC3CCCCC3)c3ccccc23)c1 | -2% | 15 | -92* | 4% | 0% | u
N#Cc1cccc(NC(=O)C2CCN(S(=O)(=O)c3ccc4[nH]c(=O)ccc4c3)CC2)c1 | x | x | x | -3% | -4% | x
CCOc1ccc(NC(=O)CN(C)S(=O)(=O)c2ccc3c(c2)c(=O)n(C)c(=O)n3C)cc1 | x | x | x | -2% | 3% | x
OC(CN1CCN(C(c2ccccc2)c2ccccc2)CC1)c1ccc(Br)cc1 (configuration not stated) | -1% | 7 | -1 | -13% | -4% | 9%
Cc1[nH]nc2c1C(c1ccc(-c3ccc(Cl)cc3)o1)C(C#N)=C(N)O2 (configuration not stated) | u | -14 | -101* | -12% | -19% | u
CCCCCC(=O)N(O)C1CC(=O)N(c2ccccc2)C1=O (configuration not stated) | u | -23 | -26 | -10% | 0% | u
O=C(C[n+]1csc2ccccc21)c1cccc([N+](=O)[O-])c1 | x | x | x | x | 4% | x
CC1(C)Cc2nc3sc4c(=O)n(CC(=O)NCc5ccco5)cnc4c3cc2CO1 | 16µM* | 4 | 36 | -1% | u | 9.2µM*
O=C(Nc1ccc(OCC(F)(F)C(F)F)c(C(F)(F)F)c1)c1ccccc1O | u | -6 | u | -3% | -10% | 12µM*
Cc1ccc(Cl)cc1N1CCN(C(CC(C)C)c2nnnn2CC2CCCO2)CC1 (configuration not stated) | -4% | -16 | 18 | -8% | 0% | 2.9µM*
CCN(CC)c1ccc(/C=C2\C(=O)N(c3nnc(C)c(=O)[nH]3)N=C2C)cc1 | u | -8 | -98* | u | u | u
CN1CCCC2(CCCN(Cc3nc(Cc4cccc(C(F)(F)F)c4)no3)C2)C1 (configuration not stated) | u | -17 | -75* | 3% | 7% | u
Cc1nc(C)c(C(=O)Nc2ncc([N+](=O)[O-])s2)o1 | 2% | -88* | 21 | 10% | 0% | -3%
COc1ccc(Oc2nc3c(c(=O)n(C)c(=O)n3C)n2Cc2ccc(Cl)cc2Cl)cc1 | x | x | x | 0% | 2% | x
COc1ccc(-c2csc(N(CCCN3CCOCC3)C(=O)c3ccco3)n2)cc1 | u | -17 | u | -1% | -20% | u
Nc1ccc2nc(CCCCCCCCc3nc4ccc(N)cc4[nH]3)[nH]c2c1 | 0% | 5 | u | 3% | 1% | 2.3µM*
CNc1nc(-c2ccccc2)[n+](-c2ccc(C)cc2)s1 | 28% | 3 | -79* | -24% | 0% | u
Nc1sc(-c2ccccc2)cc1-c1n[nH]c(=S)n1C1CCCCC1 | 3.3µM* | -21 | 29 | 11% | u | 3.3µM*
OC(c1cc(-c2ccc(C(F)(F)F)cc2)nc(C(F)(F)F)c1)C1CCCCN1 (configuration not stated) | u | -3 | -104* | -9% | 2% | 23µM*
O=C(Nc1c(C(=O)N2CCN(c3ccccc3)CC2)oc2ccccc12)c1ccco1 | x | x | x | -2% | 2% | x
O=C(c1ccccc1)c1ccc(-c2ccc(O)cc2)cc1 | 16µM* | 4 | -81* | -8% | u | 23µM*
O=C(c1ccc2c(c1)CCN2S(=O)(=O)c1ccc(Cl)cc1)N1CCN(c2ccccc2)CC1 | x | x | x | 1% | 2% | x
O=S(=O)(c1ccc(Br)cc1)c1cnc2ccccc2n1 | 18µM* | 9 | -101* | -11% | -10% | u
SMILES | SW480 rerep | Giardia killer | IL1B secr inh | Vif-APOBEC3F blk | Vif-APOBEC3G blk | MCF10A rerep
COc1ccc(N2C(=O)C(C)(C)C2c2c(O)ccc3ccccc23)cc1 (configuration not stated) | u | 13 | -26 | u | -10% | u
O=C(c1ccc(CSc2nc3ccncc3n2Cc2cccc(F)c2)cc1)N1CCCCC1 | x | x | x | -5% | -7% | x
CC(=O)c1sc(NC(=O)C2CSC3(C)CCC(=O)N23)nc1-c1ccccc1 (configuration not stated) | u | -14 | -5 | -10% | -8% | u
O=C1Nc2ccccc2C12OC1CCCCC1O2 (configuration not stated) | -4% | -2 | -9 | 2% | 3% | -9%
COc1ccc(Cn2c(=O)n(-c3ccc(F)c(Cl)c3)c(=O)c3c2c2cc(OC)ccc2n3C)cc1 | x | x | x | 1% | 0% | x
CC(C)(C)OC(=O)CC(S(=O)(=O)c1ccccc1)S(=O)(=O)c1ccccc1 | x | x | -51* | 4% | -27% | x
CCCn1c(C(CO)Nc2nc(-c3cccc(Br)c3)cs2)nc2ccccc21 (configuration not stated) | -8% | -3 | -57* | 5% | -16% | 9%
N#Cc1c(C(F)(F)F)cc(=O)n2c1[nH]c1ccccc12 | u | 8 | -74* | -28% | -6% | 18µM*
Cc1ccc(C)c(N2CCN(C(=O)CCn3c(=O)[nH]c4ccccc4c3=O)CC2)c1 | x | x | x | 1% | -12% | x
CCOc1ccc(CNC(=S)Nc2ccccc2)cc1Cl | -2% | 7 | -79* | 3% | 0% | -8%
Cc1ccccc1NC(=O)Cc1nc(COC(=O)c2ccc(S(C)(=O)=O)c([N+](=O)[O-])c2)cs1 | 13% | 8 | -102* | -1% | u | 3.7µM*
COC(=O)/C(=C\c1ccc([N+](=O)[O-])o1)NC(=O)c1ccccc1 | u | u | 6 | -14% | -23% | 27%
COc1ccc2nc(NCCO)[nH]c2c1 | 2% | -5 | 30 | 5% | 1% | -18%
CC1(C)Cc2c(sc(/N=C/N3CCCCCC3)c2C#N)C(C)(C)N1 | 0% | 13 | 15 | 0% | -4% | 16µM*
CCOc1ccc(NC(=O)N2CCOc3ccccc32)cc1 | x | x | x | 1% | 2% | x
Cn1c(SCC(=O)Nc2cc(Cl)cc(Cl)c2)nnc1-c1ccc2nonc2c1 | 18µM* | 2 | x | 8% | 0% | 18µM*
Clc1ccc(-c2cc3ncc4c(n3n2)-c2ccccc2OC4)cc1 | x | x | x | -6% | 3% | x
O=[N+]([O-])c1ccc(S(=O)(=O)N2CCN(c3nc(-c4cccs4)nc4ccccc34)CC2)cc1 | x | -4 | x | x | 0% | x
CCCCN1CC(c2nc3ccccc3n2CCCCOc2cc(C)ccc2C)CC1=O (configuration not stated) | x | x | x | -9% | 4% | x
CCOC(=O)c1ccc(-n2c(=O)[nH]c3ccccc3c2=O)cc1 | -2% | -4 | -60* | -3% | 1% | -3%
C=CCNC(=S)N/N=C/c1ccc(C)c([N+](=O)[O-])c1 | -697% | -4 | u | -9% | -3% | 10%
